From PubChem BioAssay
In the library only some 19% were active in any assay of this set; here they are far more common.
TDP1 cell CPT: DT40-hTDP1 cell growth loss with CPT; chicken DT40 Tdp1-/-;hTDP1 cells + 20 nM CPT, ATP luminescence, 48 h; Potency, µM (doses to about 46.2 µM), most hits filed as inhibitors; hit rate 12% among 420,000; AID 686979; note: nearly all actives have a fitted effect of over 55% in size
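Chicken DT40 Tdp1-/- cells complemented with human TDP1, 400 cells/well, exposed to compounds plus 20 nM camptothecin for at least 48 h at 37 C; viability read as ATP content by CellTiter-Glo luminescence.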
TDP1 block: TDP1 (human) enzyme inhibition. Q9NUW8. recombinant TDP1, AlphaScreen DNA substrate cleavage. Potency, µM (titrated, usually from 130 µM), actives largely listed as inhibitors. hit rate 0.28% among 350,000; note: nearly all actives have a fitted effect of over 40% in size
Target sequence (Q9NUW8 whole entry, looked up): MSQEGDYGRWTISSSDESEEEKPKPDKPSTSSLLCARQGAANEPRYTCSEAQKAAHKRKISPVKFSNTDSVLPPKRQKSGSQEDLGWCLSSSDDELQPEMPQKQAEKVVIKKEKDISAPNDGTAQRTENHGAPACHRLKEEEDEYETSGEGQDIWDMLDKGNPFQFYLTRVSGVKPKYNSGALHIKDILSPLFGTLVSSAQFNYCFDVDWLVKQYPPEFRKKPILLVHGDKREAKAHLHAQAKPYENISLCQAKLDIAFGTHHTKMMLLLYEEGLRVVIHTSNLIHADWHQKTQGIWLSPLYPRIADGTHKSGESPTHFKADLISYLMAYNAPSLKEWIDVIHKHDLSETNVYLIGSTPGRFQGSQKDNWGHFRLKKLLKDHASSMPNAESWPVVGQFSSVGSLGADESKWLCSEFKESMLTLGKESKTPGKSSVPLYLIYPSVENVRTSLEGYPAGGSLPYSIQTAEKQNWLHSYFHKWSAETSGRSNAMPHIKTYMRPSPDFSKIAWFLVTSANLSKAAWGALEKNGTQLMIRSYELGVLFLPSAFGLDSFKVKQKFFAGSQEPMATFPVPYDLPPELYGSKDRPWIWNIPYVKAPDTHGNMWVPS
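E. coli-derived human Tdp1, 1 nM final. Cpd preinc 15 min RT; substrate 15 nM final, 5 min RT; AS bead mix 10 ug/ml final, 10 min RT. Signal loss = tyrosine-FITC cleavage. No-enzyme wells = max signal.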
HepG2 tox: kills HepG2 cells in TGF-b inhibitor counter-screen; HepG2 CAGA-GFP viability, ATP luminescence, 18 h; Potency, µM (series often up to 46.1 µM), usual class: cytotoxic; AID 588856; hit rate 0.76% among 410,000
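CellTiter-Glo luminescence gave cytotoxicity after 18 hours at 37 degrees C. The cells were HepG2 CAGA-GFP in 1% FBS DMEM, stimulated with 500 pg/mL TGF-beta after compound addition. %Activity was normalised to no-cell wells (complete cell-killing) and DMSO (no toxicity), and curves were fitted and classified.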
IL-1B inflam inh: inhibitors of inflammasome signaling (IL-1 beta secretion). activity change, % at 57.5 µM. THP-1 LPS/ATP IL-1B secretion, AlphaLISA, 16 h; stronger effect = lower value. AID 743279. hit rate 4.7% among 360,000; in the data active = activity change below about -50%; inconclusive = mostly about -30% to -49%
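THP-1 cells pretreated 1 hr with compounds (up to 57.5 uM final), then stimulated with LPS (250 ng/mL final) plus ATP (1.25 mM final); secreted IL-1B measured by AlphaLISA after 16 hr, decreased signal indicating inhibition.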
TGFb SMAD3 inh: inhibitors of TGF-b signaling. HepG2 CAGA-GFP TGF-b/SMAD3 reporter, GFP fluorescence, 18 h; TGF-beta stimulated, 500 pg/mL final. AID 588855. hit rate 1.2% among 410,000. Potency, µM (highest dose often 46.1 µM), hits mostly inhibitors; note: nearly all actives have a fitted effect of over 65% in size
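Per well, imaged GFP fluorescence of HEPG2 CAGA-GFP cells gives the signal; cells get compound, then TGF-beta (500 pg/mL final), 18 h at 37 degrees C; %Activity versus -TGF-beta and +DMSO controls.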
DT40 TDP1 no CPT: qHTS for Inhibitors of human tyrosyl-DNA phosphodiesterase 1 (TDP1): qHTS in cells in absence of CPT; Potency, µM (titrated, usually from 46.2 µM), actives largely listed as inhibitors; AID 686978, 2013; DT40 Tdp1-/- hTDP1 cells, no CPT, ATP luminescence, 48 h; hit rate 15% among 420,000; note: nearly all actives have a fitted effect of over 55% in size
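Stably hTDP1-transfected Tdp1-null chicken DT40 cells were treated with library compounds minus camptothecin and grown for at least 48 hr at 37 °C, after which cellular ATP was quantified by luminescence.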
Hits are given with their value; i = inactive; ? = inconclusive; nt = no result shown; [ ] = remark or other dose. Unless noted, calls come from the whole dose curve; as a rule, active = well fitted curve in the direction sought with a large enough effect; inconclusive = small, poorly fitted or top-dose-only effect, or another doubt; inactive = no such curve, though single readings can be large; an effect the other way counts as inactive or inconclusive.

SMILES | TDP1 cell CPT | TDP1 block | HepG2 tox | IL-1B inflam inh | TGFb SMAD3 inh | DT40 TDP1 no CPT
Cc1ccc(CNC(=O)Cn2ncc3c([nH]c4ccc(C)cc43)c2=O)cc1 | i | i | i | nt | ? | i
CCn1c(SCC(=O)NCc2ccccc2)nc2nc3c(cc2c1=O)CCCC3 | i | i | i | i | i | ?
CCOCCCNC(=O)c1cc(-c2ccc(Br)s2)nc2ccccc12 | i | nt | i | i | i | ?
CCOC(=O)CCCCC(=O)c1[nH]c(=O)[nH]c1CN1CCOCC1 | i | i | i | -74 | i | i
COC(=O)CCC(=O)OC1(C)C(=O)C=C2C=C(C3CC3)N(c3ccc(OC)cc3)C=C2C1=O (centres undefined) | nt | i[12.3 µM] | nt | nt | nt | nt
CCc1ccccc1OCC(=O)N1CCN(c2ncccn2)CC1 | ? | i | i | i | i | ?
CCc1ccc(NC(=O)C2(c3cccs3)CCOCC2)cc1 | i | i | i | nt | i | i
CN(C)CCCNc1nc(-c2ccccc2)nc2ccccc12 | i | i | i | ? | i | i
COc1ccc(C(=O)Nc2ccc3oc(-c4cccnc4)nc3c2)cc1 | i | nt | i | nt | i | ?
COc1cccc(CN(C)C(=O)c2cc(COc3ccc(-n4cncn4)cc3)on2)c1 | 21µM | i | i | i | i | 18µM
COc1ccc2cc(CN(CCCN3CCOCC3)Cc3nnnn3C3CCCCC3)c(=O)[nH]c2c1 | i | i | i | i | i | i
O=C(O)C1=C(C2CCCCC2)C(=O)c2ccccc21 | i | nt | i | -55 | i | i
CCn1c(SCC(=O)Nc2ccc(OC)cc2)nc2nc3c(cc2c1=O)COC(C)(C)C3 | i | i | i | i | i | ?
Cc1cccc(N(CC(=O)NC2CCCC2)C(=O)c2csnn2)c1C | i | i | i | i | i | i
COc1cc(NC(=O)c2cc(C3CC3)nc3c2c(C)nn3-c2ccc(C)cc2)cc(OC)c1 | ? | i | i | nt | nt | 6.51µM
COc1cc(Cl)c(C)cc1NC(=O)CCn1cnc2onc(-c3ccc(F)cc3)c2c1=O | 18.4µM | i | i | nt | i | ?
CCc1c(C)sc2c1CCN(C(=O)Nc1ccccc1Cl)C2c1ccc(OC)cc1 (centres undefined) | ? | i | i | nt | i | 15µM
CC(=O)C[C@@H](O)CC(=O)[C@@H]1OC(=O)CCCCCCCCc2ccccc21 | ? | i | i | i | i | ?
O=S(=O)(c1ccc(Cl)cc1)c1nc(-c2ccco2)oc1SCc1ccccc1F | 23µM | i | i | nt | i | 16µM
COc1cccc(Cn2c(=O)n(-c3cccc(Cl)c3)c(=O)c3c4c(sc32)CN(C(C)=O)CC4)c1 | ? | i | i | nt | ? | 18µM
CCc1ccc(C(=O)c2cn(CC(=O)Nc3cc(OC)ccc3OC)c3ccc(C)cc3c2=O)cc1 | i | i | i | nt | i | i
CC(C)Oc1cc(F)ccc1-c1cc(C(=O)NCc2cccs2)[nH]n1 | ? | nt | i | i | i | ?
Cc1ccc2c(=O)c(C(=O)c3cccc(Cl)c3)cn(CC(=O)NCc3ccc(F)cc3)c2n1 | i | i | i | nt | i | ?
CCC1Sc2ccc(S(=O)(=O)Nc3cc(OC)cc(OC)c3)cc2NC1=O (centres undefined) | 16µM | i | i | i | ? | ?
CCN(CC)c1ccc(CNc2ccc3c(c2)ncn3C(C)(C)C)cc1 | 16µM | nt | i | i | i | ?
SMILES | TDP1 cell CPT | TDP1 block | HepG2 tox | IL-1B inflam inh | TGFb SMAD3 inh | DT40 TDP1 no CPT
Cc1ccc(-c2cc(C(=O)N/N=C/c3ccoc3)c3ccccc3n2)cc1 | ? | i | i | i | i | ?
CN1/C(=C\C(=S)Nc2ccccc2)C(C)(C)c2ccccc21 | 10µM | i | i | ? | i | 2.1µM
CCOC(=O)c1c(C)n(C)c2ccc(OCCN(C)C)cc12 | i | i | i | ? | i | i
COc1ccc(Cl)cc1NC(=O)Cn1cnc2c1c(=O)n(C)c(=O)n2C | ? | i | i | nt | ? | ?
C=CCOc1cccn2c(N(C=O)Cc3ccccc3)c(CC)nc12 | 13µM | nt | i | i | i | 12µM
O=C(NCCCN1CCCC1)c1[nH]c(C(F)(F)F)nc1-c1ccccc1 | i | nt | i | i | i | i
